Experimental data published in paper PMC7862700, “An all-to-all approach to the identification of sequence-specific readers for epigenetic DNA modifications on cytosine”.

How the values were obtained:
Assay in all cases: DAPPL (digital affinity profiling via proximity ligation, sequencing); 10 mM Tris-HCl pH 7.5, 50 mM NaCl, 1 mM DTT, 4% glycerol, room temperature, 30 min; GST-TFs on glutathione beads, 16-mer random dsDNA library, 0.1% formaldehyde crosslink after washing; high values mean tight binding
Settings in all cases: protein: recombinant; tags: N-terminal GST; dsDNA, one strand shown
FLI1 = target: T1, FLI1 (Homo sapiens, UniProt Q01543 1-452)
T1 sequence: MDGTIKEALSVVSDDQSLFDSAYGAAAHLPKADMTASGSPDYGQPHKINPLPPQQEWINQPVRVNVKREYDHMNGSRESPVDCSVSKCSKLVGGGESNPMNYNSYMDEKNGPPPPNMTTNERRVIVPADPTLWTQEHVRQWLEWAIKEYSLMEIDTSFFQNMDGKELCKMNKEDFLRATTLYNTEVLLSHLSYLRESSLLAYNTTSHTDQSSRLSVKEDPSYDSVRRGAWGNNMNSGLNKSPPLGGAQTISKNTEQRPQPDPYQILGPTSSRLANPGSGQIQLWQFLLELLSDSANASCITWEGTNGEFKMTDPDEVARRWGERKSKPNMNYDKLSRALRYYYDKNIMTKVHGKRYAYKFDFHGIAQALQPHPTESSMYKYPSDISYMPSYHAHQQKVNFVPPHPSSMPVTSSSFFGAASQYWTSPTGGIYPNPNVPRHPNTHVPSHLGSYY
In short: (§1)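 After expression in yeast as GST fusions, human transcription factors were bound to glutathione beads, DNA-barcoded and mixed with a tag-only sample. The pools were incubated with 200 nmole of a 16-mer random double-stranded DNA library in Tris/NaCl/DTT/glycerol buffer (30 min, room temperature), washed and crosslinked with 0.1% formaldehyde. Proximity ligation with BsaI/T4 ligase ran for 1 h at 37 °C, before PCR amplification and sequencing on an Illumina NextSeq500. Binding signal is a hexamer's read frequency for a factor divided by its frequency for the tag-only sample.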

ELK1 = target: T2, ELK1 (Homo sapiens, UniProt P19419 1-428)
T2 sequence: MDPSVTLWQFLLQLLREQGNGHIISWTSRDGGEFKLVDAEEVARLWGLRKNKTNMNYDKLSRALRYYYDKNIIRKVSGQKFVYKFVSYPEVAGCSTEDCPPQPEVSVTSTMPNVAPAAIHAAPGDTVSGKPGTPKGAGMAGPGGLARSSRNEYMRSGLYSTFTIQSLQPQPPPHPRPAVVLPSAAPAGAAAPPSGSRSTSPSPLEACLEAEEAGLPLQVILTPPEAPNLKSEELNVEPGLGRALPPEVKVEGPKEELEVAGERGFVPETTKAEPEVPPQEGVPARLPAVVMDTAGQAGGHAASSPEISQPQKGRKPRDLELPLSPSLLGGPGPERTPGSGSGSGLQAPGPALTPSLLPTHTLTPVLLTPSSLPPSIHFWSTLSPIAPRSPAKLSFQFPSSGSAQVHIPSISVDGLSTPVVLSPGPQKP
In short: as §1

GABPA = target: T3, GABPA (Homo sapiens, UniProt Q06546 1-454)
T3 sequence: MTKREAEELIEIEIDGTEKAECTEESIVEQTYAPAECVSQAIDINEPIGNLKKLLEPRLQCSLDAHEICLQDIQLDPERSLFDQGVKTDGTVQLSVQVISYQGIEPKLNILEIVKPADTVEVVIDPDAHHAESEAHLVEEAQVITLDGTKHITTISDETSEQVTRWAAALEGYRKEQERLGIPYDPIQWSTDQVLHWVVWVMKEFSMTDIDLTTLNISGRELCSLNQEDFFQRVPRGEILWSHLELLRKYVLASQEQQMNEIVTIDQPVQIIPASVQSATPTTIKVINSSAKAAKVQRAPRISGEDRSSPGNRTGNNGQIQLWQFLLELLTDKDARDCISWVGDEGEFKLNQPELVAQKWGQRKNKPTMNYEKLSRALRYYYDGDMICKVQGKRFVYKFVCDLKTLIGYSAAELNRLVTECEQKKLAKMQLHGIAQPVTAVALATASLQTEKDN
In short: as §1

ERG = target: T4, ERG (Homo sapiens, UniProt P11308 1-479)
T4 sequence: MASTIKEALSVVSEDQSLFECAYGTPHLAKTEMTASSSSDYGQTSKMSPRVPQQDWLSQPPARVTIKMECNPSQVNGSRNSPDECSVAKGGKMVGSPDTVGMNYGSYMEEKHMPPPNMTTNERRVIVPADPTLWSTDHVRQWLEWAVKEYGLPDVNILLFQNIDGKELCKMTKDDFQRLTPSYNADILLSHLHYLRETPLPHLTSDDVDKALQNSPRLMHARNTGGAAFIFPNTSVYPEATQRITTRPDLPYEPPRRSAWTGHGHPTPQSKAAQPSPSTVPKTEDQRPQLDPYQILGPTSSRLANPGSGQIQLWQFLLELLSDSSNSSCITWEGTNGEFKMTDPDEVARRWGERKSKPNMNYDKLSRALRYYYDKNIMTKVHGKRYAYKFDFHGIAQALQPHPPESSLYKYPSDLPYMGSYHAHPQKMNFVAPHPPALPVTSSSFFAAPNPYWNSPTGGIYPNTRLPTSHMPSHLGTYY
In short: as §1

ELF1 = ELF1 (Homo sapiens, UniProt P32519 1-619)
Chain of ELF1 (P32519 whole entry): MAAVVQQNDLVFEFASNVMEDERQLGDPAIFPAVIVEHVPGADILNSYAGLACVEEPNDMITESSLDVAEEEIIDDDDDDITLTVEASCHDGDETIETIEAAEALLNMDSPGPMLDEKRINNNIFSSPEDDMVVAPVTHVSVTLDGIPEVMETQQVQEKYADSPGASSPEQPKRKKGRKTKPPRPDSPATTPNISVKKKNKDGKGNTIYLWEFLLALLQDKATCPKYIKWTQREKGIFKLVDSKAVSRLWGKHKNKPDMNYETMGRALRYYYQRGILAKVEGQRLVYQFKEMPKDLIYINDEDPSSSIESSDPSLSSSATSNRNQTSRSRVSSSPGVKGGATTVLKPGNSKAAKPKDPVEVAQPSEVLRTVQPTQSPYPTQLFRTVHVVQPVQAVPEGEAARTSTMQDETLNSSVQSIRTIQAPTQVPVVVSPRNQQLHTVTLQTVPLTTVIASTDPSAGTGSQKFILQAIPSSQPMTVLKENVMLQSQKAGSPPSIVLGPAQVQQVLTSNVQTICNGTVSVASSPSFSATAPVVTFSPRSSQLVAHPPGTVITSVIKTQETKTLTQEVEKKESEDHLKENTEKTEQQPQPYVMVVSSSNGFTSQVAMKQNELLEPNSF
In short: as §1

EHF = target: T5, EHF (Homo sapiens, UniProt Q9NZC4 1-300)
T5 sequence: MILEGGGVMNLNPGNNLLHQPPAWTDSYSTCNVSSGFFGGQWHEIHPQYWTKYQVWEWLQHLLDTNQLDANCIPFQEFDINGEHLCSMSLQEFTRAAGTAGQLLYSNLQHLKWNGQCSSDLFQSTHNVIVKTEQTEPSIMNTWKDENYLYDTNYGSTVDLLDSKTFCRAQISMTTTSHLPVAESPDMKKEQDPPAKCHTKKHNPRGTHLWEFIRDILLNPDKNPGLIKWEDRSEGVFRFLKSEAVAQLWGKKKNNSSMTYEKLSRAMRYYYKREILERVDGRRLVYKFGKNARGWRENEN
In short: as §1

SPI1 = SPI1 (Homo sapiens, UniProt P17947 1-270)
In short: as §1

SPIB = SPIB (Homo sapiens, UniProt Q01892 1-262)
Chain of SPIB (Q01892 whole entry): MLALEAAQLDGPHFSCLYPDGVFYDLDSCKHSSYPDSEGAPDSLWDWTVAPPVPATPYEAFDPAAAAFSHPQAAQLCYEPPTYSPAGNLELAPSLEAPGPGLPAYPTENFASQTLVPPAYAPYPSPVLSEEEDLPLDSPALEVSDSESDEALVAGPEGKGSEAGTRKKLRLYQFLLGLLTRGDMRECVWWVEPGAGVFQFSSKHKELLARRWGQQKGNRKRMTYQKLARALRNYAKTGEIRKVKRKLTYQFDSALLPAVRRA
In short: as §1

ETV5 = ETV5 (Homo sapiens, UniProt P41161 1-510)
Chain of ETV5 (P41161 whole entry): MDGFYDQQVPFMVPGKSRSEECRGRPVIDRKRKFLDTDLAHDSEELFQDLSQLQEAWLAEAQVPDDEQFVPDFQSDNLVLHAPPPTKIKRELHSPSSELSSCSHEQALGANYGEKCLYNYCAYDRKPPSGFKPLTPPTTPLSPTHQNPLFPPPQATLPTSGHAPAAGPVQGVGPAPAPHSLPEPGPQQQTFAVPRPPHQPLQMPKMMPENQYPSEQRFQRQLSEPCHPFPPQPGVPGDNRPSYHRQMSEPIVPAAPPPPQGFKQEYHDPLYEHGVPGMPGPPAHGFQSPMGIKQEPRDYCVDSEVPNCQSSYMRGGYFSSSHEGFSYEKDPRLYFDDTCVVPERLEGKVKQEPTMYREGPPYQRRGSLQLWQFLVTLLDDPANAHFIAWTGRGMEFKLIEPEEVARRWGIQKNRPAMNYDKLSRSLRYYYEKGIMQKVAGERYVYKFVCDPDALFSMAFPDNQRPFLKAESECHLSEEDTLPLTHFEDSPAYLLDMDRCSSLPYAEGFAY
In short: as §1

SPIC = target: T6, SPIC (Homo sapiens, UniProt Q8N5J4 1-248)
T6 sequence: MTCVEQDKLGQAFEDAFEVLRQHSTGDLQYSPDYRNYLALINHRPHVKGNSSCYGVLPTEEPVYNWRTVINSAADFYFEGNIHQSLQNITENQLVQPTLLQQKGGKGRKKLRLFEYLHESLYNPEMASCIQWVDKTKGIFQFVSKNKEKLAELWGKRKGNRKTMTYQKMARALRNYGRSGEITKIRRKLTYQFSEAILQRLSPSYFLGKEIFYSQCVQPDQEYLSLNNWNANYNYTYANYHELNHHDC
In short: as §1

ELF4 = ELF4 (Homo sapiens, UniProt Q99607 1-663)
Chain of ELF4 (Q99607 whole entry): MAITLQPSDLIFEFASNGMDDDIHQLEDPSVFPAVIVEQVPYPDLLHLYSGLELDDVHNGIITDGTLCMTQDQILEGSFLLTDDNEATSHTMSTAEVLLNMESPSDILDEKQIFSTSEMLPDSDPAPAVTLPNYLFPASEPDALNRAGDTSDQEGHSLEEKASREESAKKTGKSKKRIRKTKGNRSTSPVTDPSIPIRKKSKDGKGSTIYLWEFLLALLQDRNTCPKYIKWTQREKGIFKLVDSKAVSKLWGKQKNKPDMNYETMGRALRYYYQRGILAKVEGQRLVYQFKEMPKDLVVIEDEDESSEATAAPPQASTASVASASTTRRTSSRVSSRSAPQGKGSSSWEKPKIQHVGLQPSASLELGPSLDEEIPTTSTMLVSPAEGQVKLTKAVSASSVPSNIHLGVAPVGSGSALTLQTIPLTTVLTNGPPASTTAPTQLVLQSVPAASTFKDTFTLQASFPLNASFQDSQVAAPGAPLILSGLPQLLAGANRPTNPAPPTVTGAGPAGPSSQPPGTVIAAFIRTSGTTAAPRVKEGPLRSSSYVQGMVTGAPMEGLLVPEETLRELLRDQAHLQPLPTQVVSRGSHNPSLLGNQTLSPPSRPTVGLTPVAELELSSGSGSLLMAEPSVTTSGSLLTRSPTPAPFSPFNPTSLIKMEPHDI
In short: as §1

ETV1 = ETV1 (Homo sapiens, UniProt P50549 1-477)
Chain of ETV1 (P50549 whole entry): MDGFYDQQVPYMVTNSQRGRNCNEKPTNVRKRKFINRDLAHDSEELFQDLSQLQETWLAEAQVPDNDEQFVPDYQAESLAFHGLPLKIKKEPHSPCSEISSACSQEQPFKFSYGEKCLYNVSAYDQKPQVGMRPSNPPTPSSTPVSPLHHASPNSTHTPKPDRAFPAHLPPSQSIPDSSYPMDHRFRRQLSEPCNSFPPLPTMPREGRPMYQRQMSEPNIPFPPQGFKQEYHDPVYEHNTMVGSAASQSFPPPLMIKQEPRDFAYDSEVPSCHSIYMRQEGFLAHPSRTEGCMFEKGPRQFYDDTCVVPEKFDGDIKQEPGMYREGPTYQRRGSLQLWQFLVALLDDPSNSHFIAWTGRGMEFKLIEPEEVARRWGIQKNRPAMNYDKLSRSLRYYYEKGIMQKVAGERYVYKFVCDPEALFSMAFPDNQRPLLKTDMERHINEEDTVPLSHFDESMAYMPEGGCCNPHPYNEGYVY
In short: as §1

ETS2 = target: T7, ETS2 (Homo sapiens, UniProt P15036 1-469)
T7 sequence: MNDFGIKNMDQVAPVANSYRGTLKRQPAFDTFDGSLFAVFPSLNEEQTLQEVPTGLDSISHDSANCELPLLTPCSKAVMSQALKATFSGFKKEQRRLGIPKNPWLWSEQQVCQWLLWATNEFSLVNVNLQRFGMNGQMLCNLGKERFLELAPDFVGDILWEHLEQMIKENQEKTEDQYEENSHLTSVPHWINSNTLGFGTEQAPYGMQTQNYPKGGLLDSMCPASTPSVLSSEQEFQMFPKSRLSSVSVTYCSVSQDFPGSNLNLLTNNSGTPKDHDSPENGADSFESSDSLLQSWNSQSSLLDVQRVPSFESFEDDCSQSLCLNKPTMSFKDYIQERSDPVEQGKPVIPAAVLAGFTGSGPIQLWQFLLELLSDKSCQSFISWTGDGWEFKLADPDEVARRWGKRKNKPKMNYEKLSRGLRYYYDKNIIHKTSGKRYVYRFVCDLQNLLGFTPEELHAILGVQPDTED
In short: as §1

ETV3 = target: T8, ETV3 (Homo sapiens, UniProt P41162-2 1-143)
T8 sequence: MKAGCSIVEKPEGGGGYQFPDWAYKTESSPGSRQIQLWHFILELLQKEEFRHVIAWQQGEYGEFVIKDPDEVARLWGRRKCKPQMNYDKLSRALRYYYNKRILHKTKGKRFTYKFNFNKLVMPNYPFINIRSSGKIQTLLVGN
In short: as §1

Sequence: AAGGGT
- binding signal (FLI1): 1 fold enrichment (6-mer frequency, TF over GST control)
- binding signal (ELK1): 1.01 fold enrichment (6-mer frequency, TF over GST control)
- binding signal (GABPA): 1.01 fold enrichment (6-mer frequency, TF over GST control)
- binding signal (ERG): 1 fold enrichment (6-mer frequency, TF over GST control)
- binding signal (ELF1): 1.01 fold enrichment (6-mer frequency, TF over GST control)
- binding signal (EHF): 1.01 fold enrichment (6-mer frequency, TF over GST control)
- binding signal (SPI1): 1.05 fold enrichment (6-mer frequency, TF over GST control)
- binding signal (SPIB): 1.04 fold enrichment (6-mer frequency, TF over GST control)
- binding signal (ETV5): 1.05 fold enrichment (6-mer frequency, TF over GST control)
- binding signal (SPIC): 1.08 fold enrichment (6-mer frequency, TF over GST control)
- binding signal (ELF4): 1.01 fold enrichment (6-mer frequency, TF over GST control)
- binding signal (ETV1): 1.05 fold enrichment (6-mer frequency, TF over GST control)
- binding signal (ETS2): 1.07 fold enrichment (6-mer frequency, TF over GST control)
- binding signal (ETV3): 1.05 fold enrichment (6-mer frequency, TF over GST control)
